This note sets out measurements from PubChem BioAssay (NCI).

This is part of a sample that, as a whole, favours compounds with a hit. Of some 83,000 tested, about 20% had one in any assay.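 Compound tested at a single concentration for 48 hours in 96-well plates; a percent growth value below 10 was scored as active.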 Values without a mark were called inactive. Activity calls are given as the source filed them.

Among the test systems are K-562 leukemia; MALME-3M melanoma; MDA-MB-231 breast; RXF 393 renal; SF-268 CNS; SF-295 CNS; SF-539 CNS; UACC-257 melanoma; M14 melanoma; HCT-15 colon; HT29 colon; SNB-75 CNS; SNB-19 CNS; U251 CNS; PC-3 prostate; SK-MEL-5 melanoma; UACC-62 melanoma; LOX IMVI melanoma; SK-MEL-28 melanoma.
Common to all, as to experiment: NCI-60 one-dose screen, 48 h (100 = growth as untreated, 0 = no growth, -100 = all killed)
What all share (settings): 10 µM unless noted

For the compound `O=[N+]([O-])c1ccccc1CN1CCCCC1`, the growth in the test on K-562 leukemia is 136%; with MALME-3M melanoma, 121%; in the test with MDA-MB-231 breast it was 105%; in the test on RXF 393 renal it was 104%; with SF-268 CNS it was 112%; in the test on SF-295 CNS it was 112%. Also, the growth was 104% with SF-539 CNS; 110% with UACC-257 melanoma; 114% in the test with M14 melanoma; 107% in the test with HCT-15 colon; 113% in the test on HT29 colon; 87.8% in the test with SNB-75 CNS. Further, the growth in the test with SNB-19 CNS was 106%; in the test with U251 CNS, 110%; in the test on PC-3 prostate, 91.6%; in the test on SK-MEL-5 melanoma, 105%; in the test on UACC-62 melanoma, 103%; in the test on LOX IMVI melanoma, 96.6%. The growth in the test on SK-MEL-28 melanoma was 117%.

With `O=C(Nc1ccc2ncnc(Nc3ccc(F)c(Cl)c3)c2c1)c1cccs1`, the growth with K-562 leukemia is 49.9%; with MALME-3M melanoma, 66.4%; in the test with MDA-MB-231 breast, 43.4%; in the test on RXF 393 renal, -3.16% (active); in the test on SF-295 CNS it was 46.4%; in the test on SF-539 CNS, 63.5%. The growth is 101% in the test on UACC-257 melanoma; 65% in the test on M14 melanoma; 51% in the test with HCT-15 colon; 58.7% with HT29 colon; 50.5% with SNB-75 CNS; 68.9% with SNB-19 CNS. Besides, the growth was 54.7% with U251 CNS; 62.8% in the test on PC-3 prostate; 67.1% with SK-MEL-5 melanoma; 56.4% with UACC-62 melanoma; 51% in the test with LOX IMVI melanoma; 65.8% with SK-MEL-28 melanoma.

With `O=C1C=CC(=O)N1c1cccc(N2C(=O)C=CC2=O)c1`, the growth with K-562 leukemia is 104%; in the test with MALME-3M melanoma, -36.4% (active); in the test with MDA-MB-231 breast it was 107%; in the test with RXF 393 renal, -2.87% (active); in the test on SF-268 CNS, 108%; in the test on SF-295 CNS, 102%. Besides, the growth in the test with SF-539 CNS is 104%; with UACC-257 melanoma, 96.8%; with M14 melanoma, 98.8%; in the test with HCT-15 colon, 23.1%; with HT29 colon, 23.5%; in the test on SNB-19 CNS, 147%. The growth is 111% in the test on U251 CNS; 99.9% in the test on PC-3 prostate; 116% with SK-MEL-5 melanoma; 109% in the test with UACC-62 melanoma; 73.5% in the test with LOX IMVI melanoma; 108% in the test with SK-MEL-28 melanoma.

For the compound `CCCCCCCCCCCC1=NC(C)(C)CN1C(C)(C)CO`, the growth in the test with K-562 leukemia is 57.6%; in the test with MALME-3M melanoma, 62.7%; in the test on MDA-MB-231 breast, 57.7%; in the test with RXF 393 renal it was 56.3%; with SF-268 CNS, 69.1%; in the test with SF-295 CNS it was 90.3%. Further, the growth in the test on SF-539 CNS was 57.9%; in the test on UACC-257 melanoma, -23.4% (active); in the test with M14 melanoma, -84.4% (active); in the test with HCT-15 colon it was 8.9% (active); with HT29 colon, -29.3% (active); with SNB-75 CNS it was 49.3%. Further, the growth with U251 CNS was 21.4%; with PC-3 prostate, 54.9%; in the test with SK-MEL-5 melanoma it was 8.52% (active); in the test with UACC-62 melanoma, -69.5% (active); in the test with LOX IMVI melanoma it was -35.1% (active); with SK-MEL-28 melanoma, -5.89% (active).

`O=C(O)c1cn(-c2ccccc2)nc1-c1ccc(O)cc1`: the growth with K-562 leukemia is 100%; in the test on MALME-3M melanoma, 105%; in the test on MDA-MB-231 breast it was 95.7%; with RXF 393 renal, 108%; in the test on SF-295 CNS, 92.8%; in the test on SF-539 CNS, 101%. Also, the growth in the test with UACC-257 melanoma was 85.1%; in the test on M14 melanoma, 91.8%; in the test with HCT-15 colon it was 98.4%; in the test with HT29 colon, 94.7%; with SNB-75 CNS it was 86.1%; in the test on SNB-19 CNS it was 97.4%. Besides, the growth in the test on U251 CNS is 96.4%; in the test with PC-3 prostate, 91.2%; with SK-MEL-5 melanoma it was 106%; in the test on UACC-62 melanoma, 90.8%; in the test with LOX IMVI melanoma it was 91.7%; in the test with SK-MEL-28 melanoma it was 101%.

As for `CCCCCCCCCCCCCCCCCC1=NC(C)(C)CN1C(C)(C)CO`, the growth with K-562 leukemia is -56.6% (active); with MALME-3M melanoma, -58.1% (active); with MDA-MB-231 breast, -71.6% (active); in the test on RXF 393 renal, -68.7% (active); in the test on SF-268 CNS it was -84.6% (active); in the test on SF-295 CNS, 54.3%. Further, the growth in the test on SF-539 CNS is -45% (active); in the test on UACC-257 melanoma it was -41% (active); in the test with M14 melanoma it was -100% (active); in the test on HCT-15 colon, 1.33% (active); in the test with HT29 colon, -100% (active); with SNB-75 CNS, -1.88% (active). The growth was 37.2% in the test on SNB-19 CNS; -100% (active) in the test on U251 CNS; -1.05% (active) with PC-3 prostate; -53% (active) in the test on SK-MEL-5 melanoma; -86.9% (active) in the test on UACC-62 melanoma; -100% (active) in the test on LOX IMVI melanoma. In the test with SK-MEL-28 melanoma, the growth was -100% (active).

On to `CSCCC1NC(=O)C(C(C)=Nc2ccccc2)=C1O` (stereo not drawn), for which the growth in the test with K-562 leukemia is 124%; with MALME-3M melanoma, 112%; with MDA-MB-231 breast, 109%; with RXF 393 renal, 109%; in the test on SF-268 CNS it was 111%; with SF-295 CNS, 97.7%. Further, the growth is 119% in the test on SF-539 CNS; 113% in the test with UACC-257 melanoma; 103% in the test with M14 melanoma; 117% in the test on HCT-15 colon; 108% in the test on HT29 colon; 88.6% in the test on SNB-75 CNS. Moreover, the growth was 116% in the test on SNB-19 CNS; 111% in the test with U251 CNS; 92.7% in the test with PC-3 prostate; 112% with SK-MEL-5 melanoma; 101% in the test with UACC-62 melanoma; 105% with LOX IMVI melanoma. Moreover, in the test on SK-MEL-28 melanoma, the growth is 110%.

Consider `O=C(CCCCCCc1nc2ccc(Br)cc2[nH]1)NO`, for which the growth with K-562 leukemia is 6.07% (active); with MALME-3M melanoma, -6.27% (active); in the test on MDA-MB-231 breast, 2.73% (active); with RXF 393 renal it was -78.3% (active); in the test with SF-268 CNS it was 11.1%; in the test on SF-295 CNS, -17.2% (active). In addition, the growth in the test on SF-539 CNS is 17.8%; in the test on UACC-257 melanoma, -11% (active); with M14 melanoma, -16.1% (active); with HCT-15 colon, 35.9%; in the test with HT29 colon it was 1.25% (active); in the test with SNB-75 CNS it was -2.57% (active). The growth in the test on SNB-19 CNS is 1.94% (active); in the test with U251 CNS, -15.4% (active); with PC-3 prostate, 16.7%; in the test with SK-MEL-5 melanoma, -81.5% (active); in the test on UACC-62 melanoma, -79.8% (active); in the test with LOX IMVI melanoma, -98.9% (active). Besides, the growth in the test with SK-MEL-28 melanoma was -16.7% (active).
